Chronic BCR inh: blocks chronic active B-cell receptor signaling. Potency, µM (highest dose often 46.1 µM), without a hit: top-dose activity change, negative = inhibition, most hits filed as inhibitors. AID 493014. 0.05% of 340,000 active. ABC-DLBCL IkBa-CBG/CBR reporter, luminescence ratio, 4 h; active = well fitted inhibition curve with a large enough effect in the signal ratio, with a control signal flat, not every such curve was filed as active; inconclusive = small, poorly fitted or top-dose-only effect, or effect the other way, or a change in a side signal; the % refers to the signal ratio;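 also: plate controls were basal doxycycline-induced cells for no effect and cells given 10 µM MG132 for full effect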
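Cell line TMD8 (human ABC DLBCL), stably expressing tet-inducible CBG68-IkBa fusion and CBR; IMDM/0.5% FBS; cpd up to 46 uM; dox induction, 4 h, 37C/5% CO2; dual luminescence; green/red ratio; MG132 control.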
Mito fusion act: mitochondrial division inhibition or fusion activation | S. cerevisiae fusion-defective mutant growth rescue, CellTiterGlo 48 h | Potency, µM (doses to about 46.1 µM), without a hit: top-dose growth rescue (activation), usual class: activators | 0.23% of 320,000 active | AID 485298; also: % of control where 0% means no effect; nearly all actives have a fitted effect of over 45% in size
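S. cerevisiae fusion-defective temperature-sensitive mutants (e.g. fzo1-1, mgm1-5) grown 48 h at 37C in YPEG (ethanol/glycerol non-fermentable) medium with 23 nl compound per well; growth rescue read as CellTiterGlo luminescence.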
RORg inh: inhibitors of mouse ROR gamma transcriptional activity. P51450. Drosophila S2 Gal4-RORgamma UAS-luciferase reporter, 20 h. Potency, µM (doses to about 53.6 µM), for inactives: at the top dose activity change, negative = inhibition, hits mostly inhibitors. 5.4% of 310,000 active. AID 2551; also: % is scaled to controls: 0 for no effect and ±100 for the full control effect; nearly all actives have a fitted effect of over 60% in size
Target sequence (P51450 whole entry, looked up, the tested form may be a part): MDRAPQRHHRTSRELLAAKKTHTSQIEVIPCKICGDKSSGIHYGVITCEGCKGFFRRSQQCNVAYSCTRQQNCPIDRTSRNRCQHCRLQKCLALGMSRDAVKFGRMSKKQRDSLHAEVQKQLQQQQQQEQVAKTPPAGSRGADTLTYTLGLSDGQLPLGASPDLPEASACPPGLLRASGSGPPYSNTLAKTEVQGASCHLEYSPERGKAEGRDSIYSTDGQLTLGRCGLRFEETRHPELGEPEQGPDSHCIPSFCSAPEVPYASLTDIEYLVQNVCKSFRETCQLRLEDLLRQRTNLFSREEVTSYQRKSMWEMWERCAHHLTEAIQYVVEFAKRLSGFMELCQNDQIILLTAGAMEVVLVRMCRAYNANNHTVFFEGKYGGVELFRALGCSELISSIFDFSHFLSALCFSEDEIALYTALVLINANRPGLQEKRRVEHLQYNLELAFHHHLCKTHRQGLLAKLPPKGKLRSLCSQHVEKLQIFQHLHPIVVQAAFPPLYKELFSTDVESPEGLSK
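Drosophila Schneider cells stably carrying a metallothionein-driven Gal4 DBD–ROR gamma fusion and a UAS-Photinus luciferase reporter were exposed to compound for 1 hr, then induced with copper sulfate (700 uM final) for 20 hr at ambient temperature before luminescence reading.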
VP16 counter: inhibits Gal4-VP16 luciferase reporter, ROR gamma counter-screen. Drosophila S2 Gal4-VP16 UAS-luciferase, luminescence, 20 h. Potency, µM (top dose mostly 53.6 µM), for inactives: at the highest dose activity, negative = inhibition, usual class: inhibitors. 3.5% of 310,000 active;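 also: Gal4-VP16 expression switched on by copper sulfate through the metallothionein promoter; % is scaled to controls: 0 for no effect and ±100 for the full control effect; nearly all actives have a fitted effect of over 50% in size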
Integrin act MD: activators of alpha7 integrin expression for muscular dystrophy | alpha7betagal myoblasts, beta-gal FDG fluorescence, 48 h | Potency, µM (titrated, usually from 38.3 µM), for inactives: at the highest dose activation, hits mostly activators | 0.064% of 350,000 active | AID 624291;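 also: 100% = response of the positive control SU9516; nearly all actives have a fitted effect of over 60% in size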
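Alpha7betagal+/- myoblasts (passage 13) were plated 16-24 hr, then exposed to compounds (1:260 dilution of DMSO stock) for 48 hours at 37C. After MPER lysis, β-galactosidase reporter activity was read as FDG fluorescence (ex 480/em 540) after 30 minutes.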
uPA generation: blocks generation of uPA at the cell surface | cell surface uPA generation assay, qHTS | Potency, µM (top dose mostly 38.3 µM), for the others: at the top dose activity change, negative = inhibition, actives largely listed as inhibitors | 0.31% of 330,000 active; active = well fitted inhibition curve with a large enough effect; inconclusive = small, poorly fitted or top-dose-only effect; inactive = no such curve, though single readings can be large or run the other way; tested in mouse RAW 264.7 cells; also: % is scaled to controls: 0 for no effect and ±100 for the full control effect; nearly all actives have a fitted effect of over 55% in size
Starred values were filed as active, the others as inactive; ? = inconclusive; . = no result shown; [ ] = dose if it differs, or a comment. Hits are enriched below; roughly 5.5% of the tested compounds scored in any of these assays. Unless noted, calls follow the shape of the dose curve; as a rule, active = well fitted curve in the direction sought with a large enough effect; inconclusive = small, poorly fitted or top-dose-only effect, or another doubt; inactive = no such curve, though single readings can be large; an effect the other way counts as inactive or inconclusive. Potency is read from the fitted curve at half-maximal effect.

SMILES | Chronic BCR inh | Mito fusion act | RORg inh | VP16 counter | Integrin act MD | uPA generation
O=C(c1ccc([N+](=O)[O-])cc1)N1CCN(c2ccc(Nc3ccccc3)nn2)CC1 | 13% | . | . | . | . | .
CCOc1ccc(NC(=O)CSc2nc3ccsc3c(=O)n2CCC(=O)O)cc1 | -3% | 3% | 8% | -6% | 1% | 4%
O=c1cc2c(nn1Cc1ccccc1Cl)-c1ccccc1CC2 | -11% | 20µM* | 22% | 5% | -11% | 5%
CC(=O)Nc1ccc(/C=N/NC(=S)NC(C)C)cc1 | ? | 0% | 16µM* | -17% | -2% | -2%
Cc1ccccc1NC(=S)N=Nc1c(O)n(C)c2ccc(S(=O)(=O)N3CCOCC3)cc12 | ? | 6% | 0.32µM* | 0.79µM* | -37% | -21%
O=C(O)c1cccnc1SC1CC(=O)N(c2ccccc2)C1=O (stereo not given) | -1% | -15% | -2% | 1% | 10% | -1%
O=C(NCC(c1cccs1)S(=O)(=O)c1cccs1)c1ccccc1 (stereo not given) | 0% | . | . | . | . | .
Cc1ccc(Nc2cc(C)c(O)c(C)c2)cc1 | 3% | -1% | 8.9µM* | ? | -24% | -9%
S=c1nc2ccccc2c2nc(-c3ccccc3Cl)[nH]n12 | ? | -4% | 0.35µM* | 1.6µM* | 6% | -13%
C/C(=N\Nc1nc(C)cc(-c2ccccc2)n1)c1ccc(F)cc1 | 13% | -9% | 3.2µM* | 7.1µM* | 18% | -26%
CC(=O)Cn1ncc(Br)c(Br)c1=O | ? | -7% | 11µM* | 0%[10 µM] | 0% | -14%
Cc1ccccc1/C=N/n1c(COc2ccccc2)n[nH]c1=S | ? | -10% | 4.5µM* | ? | 18% | 5%
COc1ccc(-n2nnnc2SCC(=O)Nc2cc(OC)c([N+](=O)[O-])cc2C)cc1 | -2% | -1% | 6.3µM* | 10µM* | -19% | 0%
Cc1sc2ncnc(N/N=C/c3ccc(O)cc3)c2c1C | ? | -4% | 16µM* | 4.5µM* | 6% | 6%
CCSc1nnc(NC(=O)CSc2nccn2-c2cc(C)cc(C)c2)s1 | -7% | 7% | 14µM* | ? | -11% | -1%
COC(=O)N1CCC2(CCCN(C(=O)Nc3cccc(C#N)c3)C2)CC1 | . | . | -11% | 16% | . | .
COc1ccc(CCCC(=O)N/N=C/c2cccc(OC)c2O)cc1C | ? | 4% | 0.22µM* | 0.13µM* | 6% | -12%
C=CCN(c1nc(C)c(Br)c(OC)n1)S(=O)(=O)c1ccc(C)cc1 | ? | -17% | 4% | 2% | 4% | -26%
CNC(=S)Nc1ccc(C(N)=O)cc1 | -12% | -7% | -1% | -7% | -5% | 0%
CCc1nc2ccc(Cc3ccc4nc(CC)[nH]c4c3)cc2[nH]1 | ? | 2% | 33% | -24% | -14% | 2%
Cc1ccc(S(=O)(=O)NN=C2CCCc3ccccc32)cc1 | . | . | . | . | -24% | .
Cc1c(NS(=O)(=O)c2cc(C(=O)NCc3ccco3)cc(Cl)c2Cl)c(=O)n(-c2ccccc2)n1C | 25% | 10% | . | . | 6% | 5%
S=c1[nH]nc(C2CCCCC2)n1/N=C/c1cccs1 | -1% | 0% | 14µM* | ? | 12% | 2%

Screening results deposited in PubChem by National Center for Advancing Translational Sciences (NCATS).
